Results reported in PubChem BioAssay (Tox21).
The source made the active and inactive calls. A call without a number means that no potency is given here. Calls come from the whole dose curve.

The molecules below were run against Acetylcholinesterase (Homo sapiens) (UniProt P22303) (assay: Acetylcholinesterase (AChE) small molecule antagonists: enzyme-based qHTS assay with human liver microsomes (AID 1347399; note: nearly all actives have a fitted effect of over 60% in size)). Settings: Potency: qHTS inhibition; outcome: qHTS inhibition; series mostly up to 115 µM.
Sequence of Acetylcholinesterase (Homo sapiens) (P22303 whole entry, looked up): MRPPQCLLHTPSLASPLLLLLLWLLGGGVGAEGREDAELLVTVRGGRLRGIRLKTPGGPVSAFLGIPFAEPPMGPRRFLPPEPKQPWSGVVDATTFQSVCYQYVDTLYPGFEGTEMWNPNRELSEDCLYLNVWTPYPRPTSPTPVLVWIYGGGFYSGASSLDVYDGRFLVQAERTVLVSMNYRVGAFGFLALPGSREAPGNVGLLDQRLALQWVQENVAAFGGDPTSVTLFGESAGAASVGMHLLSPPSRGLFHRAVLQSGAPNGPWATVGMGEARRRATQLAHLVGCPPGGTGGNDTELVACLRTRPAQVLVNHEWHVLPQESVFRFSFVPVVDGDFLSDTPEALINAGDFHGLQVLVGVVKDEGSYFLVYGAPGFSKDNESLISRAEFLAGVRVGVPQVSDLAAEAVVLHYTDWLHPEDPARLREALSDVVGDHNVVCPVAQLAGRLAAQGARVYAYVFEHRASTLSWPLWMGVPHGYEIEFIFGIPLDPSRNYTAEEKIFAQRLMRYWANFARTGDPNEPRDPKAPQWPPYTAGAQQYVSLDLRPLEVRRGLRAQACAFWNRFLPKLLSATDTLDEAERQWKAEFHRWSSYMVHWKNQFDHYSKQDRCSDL
In short: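 Recombinant human AChE (50 mU/mL in the enzyme mix) and human liver microsomes (0.25 mg/mL final) were preincubated with compound and NADPH (0.25 mg/mL final) for 30 min at 37 C. Acetylthiocholine/DTNB was then added; thiocholine was read colorimetrically after 10 min at room temperature.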

| Compound | Potency |
| --- | --- |
| CC1CC(OC(=O)c2ccccc2O)CC(C)(C)C1 (stereo unspecified) | inactive |
| O=c1cccc[nH]1 | inactive |
| Cc1cccc(C)c1C | inactive |
| Cc1cc2c(s1)Nc1ccccc1N=C2N1CCN(C)CC1 | inactive |
| CCCC1CCC(=O)O1 (stereo unspecified) | inactive |
| O=S(=O)(O)c1ccc(N=Nc2c(O)ccc3cc(S(=O)(=O)O)ccc23)cc1 | inactive |
| Cc1ccc(Br)cc1 | inactive |
| O=C(CC(=O)c1ccccc1)c1ccccc1 | inactive |
| O=c1[nH]cnc2nc[nH]c12 | inactive |
| CC(=O)OCC(=O)[C@@]1(O)CC[C@H]2[C@@H]3CCC4=CC(=O)C=C[C@]4(C)[C@H]3[C@@H](O)C[C@@]21C | inactive |
| CC(C)(C)c1n[nH]c(=O)n(N)c1=O | inactive |
| Cc1ccc2cccnc2c1 | inactive |
| C/C=C/c1ccc(O)c(OC)c1 | inactive |
| O=C(/C=C/c1ccc([N+](=O)[O-])cc1)c1ccccc1 | inactive |
| CC[Si](OC(C)=O)(OC(C)=O)OC(C)=O | inactive |
| CCCN(CCC)C(=O)C(CCC(=O)OCCCN1CCN(CCOC(=O)Cc2c(C)n(C(=O)c3ccc(Cl)cc3)c3ccc(OC)cc23)CC1)NC(=O)c1ccccc1 (stereo unspecified) | inactive |
| O=c1c2ccccc2oc2ccccc12 | inactive |
| CCN[C@H]1CN(CCCOC)S(=O)(=O)c2sc(S(N)(=O)=O)cc21 | inactive |
| CC1=Nc2ccccc2C1(C)C | inactive |
| O=C1NCCN1CCO | inactive |
| Nc1nc(Cl)nc2c1ncn2[C@H]1C[C@H](O)[C@@H](CO)O1 | inactive |
